Results filed as inconclusive are left out. Values without a mark were called inactive. Calls of active or inactive are those of the source. Calls follow the shape of the dose curve; as a rule, active = well fitted cell-killing curve with a large enough effect; inconclusive = small, poorly fitted or top-dose-only effect, or effect the other way; inactive = no such curve, though single readings can be large or run the other way.
% is scaled to controls: 0 for no effect and ±100 for the full control effect; potency is read from the fitted curve at half-maximal effect.

The test concerns Tov-21-G. The experiment in a line: Confirmatory qHTS for gynecologic anti-cancer compounds from libraries of approved drugs and bioactive compounds. Also: nearly all actives have a fitted effect of over 55% in size. The following applies: gynecologic cancer cell panel viability, ATPlite luminescence, 48 h; series mostly up to 57.7 µM; activity change, negative = viability loss: at the top concentration. The method in brief: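 ATP-based luminescent viability (ATPlite) after 48 h drug treatment at 37 °C, 5% CO2, across 57.5 uM–0.977 nM in 1:3 steps. Cells seeded at 1,000 per well 16 h beforehand; IC50 values computed, HEK 293T as selectivity control.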
In general terms: qHTS replaces the single test concentration by a dilution series.
As to `CC(=O)O[C@H]1C(=O)[C@@]2(C)[C@H]([C@H](OC(=O)c3ccccc3)[C@]3(O)C[C@H](OC(=O)[C@H](O)[C@@H](NC(=O)c4ccccc4)c4ccccc4)C(C)=C1C3(C)C)[C@]1(OC(C)=O)CO[C@@H]1C[C@@H]2O`, the activity change, negative = viability loss is 0.907% [at 11 µM].
For the compound `CCCCc1nc2cc(/C=C/C(=O)NO)ccc2n1CCN(CC)CC`, the Potency is 3.06 µM (active).
On the same count and under the same terms, as for `CN1CCN(Cc2ccc(NC(=O)Nc3ccc(Oc4cc(NC(=O)C5CC5)ncn4)cc3)cc2C(F)(F)F)CC1`, the figure is 0.432 µM (active).
With `COc1cc2c(Oc3ccc(-c4cnc(Nc5ccc(F)cc5)n(C)c4=O)cc3F)ccnc2cc1OCCCN1CCOCC1`, the Potency was 19.3 µM (active).
The same measure, in the same setting: to `CNC(=O)c1ccccc1Nc1nc(Nc2ccc(N3CCOCC3)cc2OC)ncc1Cl` belongs 3.85 µM (active); to `Nc1nc(Cl)nc2c1ncn2C1OC(CO)C(O)C1F` (centres undefined), 3.43 µM (active).
Turning to `Cc1cnc(Nc2ccc(CN3CCOCC3)cc2)nc1Nc1cccc(S(=O)(=O)NC(C)(C)C)c1`, the Potency was 0.243 µM (active).
The same measure, in the same setting: to `COc1cccc2c1C(=O)c1c(O)c3c(c(O)c1C2=O)C[C@@](O)(C(=O)CO)C[C@@H]3O[C@H]1C[C@H](N)[C@H](O)[C@H](C)O1` belongs 2.43 µM (active); to `Cc1cc(C2CCCCC2)n(O)c(=O)c1`, 17.7 µM (active).
As to `O=C1N(c2ccccc2)c2ccccc2C1(Cc1ccncc1)Cc1ccncc1`, the “activity change, negative = viability loss” value is 18.7%.
Still for that read-out and setting: as for `CN(Cc1cnc2nc(N)nc(N)c2n1)c1ccc(C(=O)N[C@@H](CCC(=O)O)C(=O)O)cc1`, the figure is -25.3%.
As to `COc1cc(F)c(F)c(Nc2ccc(I)cc2F)c1NS(=O)(=O)C1(CC(O)CO)CC1` (centres undefined), the Potency is 13.7 µM (active).
On the same count and under the same terms, to `O=C1c2c(O)ccc(O)c2C(=O)c2c(NCCNCCO)ccc(NCCNCCO)c21` belongs 4.32 µM (active).
Take `Cc1ccc2nc(N)[nH]c(=O)c2c1Sc1ccncc1`: the “activity change, negative = viability loss” value was -31.5%.
Consider `CN(NC(=O)CC(=O)NN(C)C(=S)c1ccccc1)C(=S)c1ccccc1`, for which the Potency was 0.153 µM (active).
As for `CCc1c2c(nc3ccc(OC(=O)N4CCC(N5CCCCC5)CC4)cc13)-c1cc3c(c(=O)n1C2)COC(=O)[C@]3(O)CC`, the Potency is 21.7 µM (active).
Turning to `Cc1cncc2cccc(S(=O)(=O)N3CCCN(C(=O)CN)C[C@@H]3C)c12`, the “activity change, negative = viability loss” value is -18.6%.
For `Nc1ccc(-c2ccc3ncc4ccc(=O)n(-c5cccc(C(F)(F)F)c5)c4c3c2)cn1`, the Potency is 3.43 µM (active).
On to `COc1cc2nccc(Oc3ccc(NC(=O)Nc4cc(C)on4)c(Cl)c3)c2cc1OC`, for which the Potency is 19.3 µM (active).
On to `OC[C@H]1O[C@@H](n2cnc3c(=S)nc[nH]c32)[C@H](O)[C@@H]1O`, for which the “activity change, negative = viability loss” value was -22.2%.
With `CNC(=O)c1nn(C)c2c1C(C)(C)Cc1cnc(Nc3ccc(N4CCN(C)CC4)cc3)nc1-2`, the Potency was 0.122 µM (active).
Regarding `CN1CCN(CCOc2cc(OC3CCOCC3)c3c(Nc4c(Cl)ccc5c4OCO5)ncnc3c2)CC1`, the Potency was 0.243 µM (active).
In the case of `COc1ccc(-c2cc3nccn3c(Nc3ncccc3C(N)=O)n2)cc1OC`, the Potency is 4.85 µM (active).
In the case of `CN1CCCC(n2nc(Cc3ccc(Cl)cc3)c3ccccc3c2=O)CC1` (centres undefined), the Potency is 30.6 µM (active).
On to `O=c1cc(CN2CCOCC2)occ1OCCCCCSc1ccnc2cc(C(F)(F)F)ccc12`, for which the “activity change, negative = viability loss” value is -17.4%.
As to `COc1ccc(-c2ccc3c(N4CCOCC4C)nc(N4CCOCC4C)nc3n2)cc1CO` (centres undefined), the “activity change, negative = viability loss” value is -33.8%.
In the case of `C#C[C@]1(O)CC[C@H]2[C@@H]3CCC4=CC(=O)CC[C@@H]4[C@H]3CC[C@@]21CC`, the “activity change, negative = viability loss” value is 12.4%.
On the same count and under the same terms, as for `NC1(c2ccc(-c3nc4ccn5c(=O)[nH]nc5c4cc3-c3ccccc3)cc2)CCC1`, the figure is -10.2%.
`CC(Oc1ccc2[nH]nc(/C=C/c3cnn(CCO)c3)c2c1)c1c(Cl)cncc1Cl` (centres undefined): the Potency is 6.11 µM (active).

(Values after PubChem BioAssay AID1345085 (National Center for Advancing Translational Sciences (NCATS), 2018).)
